These results are taken from PubChem BioAssay (NCI).

This test is described as follows: NCI Yeast Anticancer Drug Screen. Data for the sgs1 mgt1 strain (AID 161).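 Note: 0% = growth of cultures given vehicle only.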 Conditions: S. cerevisiae sgs1 mgt1 strain, active compounds read high. The method, then: Growth inhibition of yeast strains with defined genetic alterations is measured as a screen for potential anti-cancer activity. Selected strains with alterations in DNA damage repair or cell cycle control were exposed to compounds and growth inhibition was measured relative to vehicle treated controls. The strain used in this assay is sgs1 mgt1

The mark [1] stands for this setting: at 5.0 µM (retest, dose inferred, filed as 0.5).
[2] abbreviates: at 50.0 µM (retest, dose inferred, filed as 5.0).

Compounds without any hit were thinned out: in the full panel of roughly 79,000, 15% have a hit. Unmarked numbers belong to inactive results. Active and inactive are the calls of the source. Cut-off read from the data, not from the text of the source: active = growth inhibition above about 70%; inactive = the rest.

On to `c1cc[c]([Ge]([O]c2cccc3cccnc23)([c]2ccccc2)[c]2ccccc2)cc1`, for which the growth inhibition is -3% under setting [1], -3% under setting [2] and 67.5% (at 50.0 µM).

For `CC(C)NC(=O)O/N=C1\CCC2[C@@H]3CC=C4C[C@@H](OC(=O)NC(C)C)CC[C@]4(C)C3CC[C@]12C` (some centres not stated), the growth inhibition reads like this: under setting [1], 90% (active); under setting [2], 73% (active); (at 50.0 µM) 92.3% (active).

Regarding `C=C1C(=O)O[C@@H]2CC(CO)=C([C@@H](C)CCCO)[C@@H](OC(=O)/C(C)=C\C)[C@H]12`, the growth inhibition reads like this: under setting [1], 4%; under setting [2], 25%; (at 50.0 µM) 93.8% (active).

In the case of `CCc1c(O)c(O)c(C(C)=O)c2c(O)c(-c3c(C)cc4c(CC)c(O)c(O)c(C(C)=O)c4c3O)c(C)cc12`, the growth inhibition under setting [1] was -10%, the growth inhibition under setting [2] is 96% (active) and the growth inhibition (at 50.0 µM) is 95.2% (active).

On to `Nc1ncnc2nc(-c3ccc(C[P+](c4ccccc4)(c4ccccc4)c4ccccc4)cc3)[nH]c12`, for which the growth inhibition by setting is: under setting [1], 0%; under setting [2], 78% (active); (at 50.0 µM) 73.8% (active).

In the case of `CN(CN(C)N=Nc1ccc(Cl)cc1)CN(C)N=Nc1ccc(Cl)cc1`, the growth inhibition by setting is: under setting [1], -24%; under setting [2], 4%; (at 50.0 µM) 4.7%.

In the case of `CCCCCCCCCCCCCCCCCCOP(=O)([O-])OCC[N+](C)(C)C`, the growth inhibition is -2% under setting [1], 99% (active) under setting [2] and 92.5% (active) (at 50.0 µM).

`CCSc1nc2ccc(N3C(=O)C=CC3=O)cc2s1`: the growth inhibition by setting is: under setting [1], 96% (active); under setting [2], 100% (active); (at 50.0 µM) 99.5% (active).

For `CCC1(CC)COC(C)(C(=O)O)OC1`, the growth inhibition reads like this: under setting [1], -68%; under setting [2], -69%; (at 50.0 µM) -2.95%.

Consider `O=C(O)C1(Cc2ccc3c(c2)CCC3)Cc2cc3c(cc2C1)CCC3`, for which the growth inhibition runs as follows: under setting [1], -1%; under setting [2], -1%; (at 50.0 µM) 77.8% (active).

For the compound `CCOC(=O)C(=Cc1ccc(OC)cc1)C(=O)OCC`, the growth inhibition under setting [1] is -3%, the growth inhibition under setting [2] was 65% and the growth inhibition (at 50.0 µM) was 55.6%.

`O=S(=O)(Nc1ccc(Cl)cc1)c1ccccc1`: the growth inhibition is 1% under setting [1], 80% (active) under setting [2] and 47.7% (at 50.0 µM).

In the case of `Oc1cccc2ccc(SSc3ccc4cccc(O)c4n3)nc12`, the growth inhibition under setting [1] was 94% (active), the growth inhibition under setting [2] was 95% (active) and the growth inhibition (at 50.0 µM) was 93% (active).

On to `CC1CCN(CCOC(=O)C(c2ccccc2)C2C=CCCC2)C1` (configuration not stated), for which the growth inhibition by setting is: under setting [1], 8%; under setting [2], 77% (active); (at 50.0 µM) 51.1%.
